Experimental data published in the supplement of paper PMC11732987, “Enantioselective OTUD7B fragment discovery through chemoproteomics screening and high-throughput optimisation” (Communications Chemistry, 2025).

How the values were obtained:
Test in all cases: log2 ratio of Biotin-Ahx-Ub-VS probe labelling (fragment/DMSO); higher = less target engagement (more negative = stronger competition), active = hit call of the paper (q ≤ 0.05, log2 ratio ≤ -1)
Settings in all cases: compound concentration: 200 uM; treatment time: 3 h
USP19 = target: T1, USP19 (UniProt O94966)
T1 sequence (whole entry): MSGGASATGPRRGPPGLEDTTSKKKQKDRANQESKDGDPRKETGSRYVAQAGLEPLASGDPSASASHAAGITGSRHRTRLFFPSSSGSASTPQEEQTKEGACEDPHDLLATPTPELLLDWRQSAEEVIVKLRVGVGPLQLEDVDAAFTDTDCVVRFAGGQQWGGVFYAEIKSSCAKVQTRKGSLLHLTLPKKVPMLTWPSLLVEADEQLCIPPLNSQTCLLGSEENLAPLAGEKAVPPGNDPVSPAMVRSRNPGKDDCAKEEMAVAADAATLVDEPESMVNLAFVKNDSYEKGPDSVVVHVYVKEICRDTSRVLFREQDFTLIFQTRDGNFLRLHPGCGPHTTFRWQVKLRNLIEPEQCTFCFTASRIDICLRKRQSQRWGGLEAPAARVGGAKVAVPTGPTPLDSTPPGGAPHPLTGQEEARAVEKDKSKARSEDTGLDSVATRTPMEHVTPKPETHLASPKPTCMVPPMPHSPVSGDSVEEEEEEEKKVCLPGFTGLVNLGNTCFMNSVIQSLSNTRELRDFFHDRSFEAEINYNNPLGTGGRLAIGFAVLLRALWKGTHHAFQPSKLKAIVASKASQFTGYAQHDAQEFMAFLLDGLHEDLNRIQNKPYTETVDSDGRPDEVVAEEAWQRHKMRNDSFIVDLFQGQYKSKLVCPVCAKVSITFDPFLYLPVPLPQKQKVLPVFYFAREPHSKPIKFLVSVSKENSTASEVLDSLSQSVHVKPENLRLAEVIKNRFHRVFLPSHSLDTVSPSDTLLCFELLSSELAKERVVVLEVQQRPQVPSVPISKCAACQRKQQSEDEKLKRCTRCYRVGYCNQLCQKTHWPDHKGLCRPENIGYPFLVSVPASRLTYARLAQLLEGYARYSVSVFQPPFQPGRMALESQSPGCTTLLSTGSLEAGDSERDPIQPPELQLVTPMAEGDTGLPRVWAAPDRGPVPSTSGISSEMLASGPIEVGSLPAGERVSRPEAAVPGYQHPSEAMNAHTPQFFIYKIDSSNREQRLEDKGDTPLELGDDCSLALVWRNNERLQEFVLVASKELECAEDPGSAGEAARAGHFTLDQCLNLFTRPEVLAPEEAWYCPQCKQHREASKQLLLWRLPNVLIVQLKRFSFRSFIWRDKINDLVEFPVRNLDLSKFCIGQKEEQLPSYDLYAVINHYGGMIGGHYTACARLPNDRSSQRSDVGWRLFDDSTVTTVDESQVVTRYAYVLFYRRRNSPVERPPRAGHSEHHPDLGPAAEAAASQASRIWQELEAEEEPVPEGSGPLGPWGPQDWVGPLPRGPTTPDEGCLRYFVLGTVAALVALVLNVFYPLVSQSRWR
How it was run: (§1)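 Global-median-normalised Spectronaut label-free quantities were compared by unpaired t-test, and values are average log2 ratios of fragment over vehicle. Only proteins with ≥2 unique peptides were used. HEK293T lysate (495 µg per sample) was treated in triplicate with fragment at 200 µM or vehicle for 3 h and then with Biotin-Ahx-Ub-VS at 0.5 µM final for 1 h. Labelled DUBs were then NeutrAvidin-enriched, digested with LysC and trypsin, and run by diaPASEF LC-MS/MS.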

USP24 = USP24 (UniProt Q9UPU5)
How it was run: as §1

USP25 = target: T2, USP25 (UniProt Q9UHP3)
T2 sequence (whole entry): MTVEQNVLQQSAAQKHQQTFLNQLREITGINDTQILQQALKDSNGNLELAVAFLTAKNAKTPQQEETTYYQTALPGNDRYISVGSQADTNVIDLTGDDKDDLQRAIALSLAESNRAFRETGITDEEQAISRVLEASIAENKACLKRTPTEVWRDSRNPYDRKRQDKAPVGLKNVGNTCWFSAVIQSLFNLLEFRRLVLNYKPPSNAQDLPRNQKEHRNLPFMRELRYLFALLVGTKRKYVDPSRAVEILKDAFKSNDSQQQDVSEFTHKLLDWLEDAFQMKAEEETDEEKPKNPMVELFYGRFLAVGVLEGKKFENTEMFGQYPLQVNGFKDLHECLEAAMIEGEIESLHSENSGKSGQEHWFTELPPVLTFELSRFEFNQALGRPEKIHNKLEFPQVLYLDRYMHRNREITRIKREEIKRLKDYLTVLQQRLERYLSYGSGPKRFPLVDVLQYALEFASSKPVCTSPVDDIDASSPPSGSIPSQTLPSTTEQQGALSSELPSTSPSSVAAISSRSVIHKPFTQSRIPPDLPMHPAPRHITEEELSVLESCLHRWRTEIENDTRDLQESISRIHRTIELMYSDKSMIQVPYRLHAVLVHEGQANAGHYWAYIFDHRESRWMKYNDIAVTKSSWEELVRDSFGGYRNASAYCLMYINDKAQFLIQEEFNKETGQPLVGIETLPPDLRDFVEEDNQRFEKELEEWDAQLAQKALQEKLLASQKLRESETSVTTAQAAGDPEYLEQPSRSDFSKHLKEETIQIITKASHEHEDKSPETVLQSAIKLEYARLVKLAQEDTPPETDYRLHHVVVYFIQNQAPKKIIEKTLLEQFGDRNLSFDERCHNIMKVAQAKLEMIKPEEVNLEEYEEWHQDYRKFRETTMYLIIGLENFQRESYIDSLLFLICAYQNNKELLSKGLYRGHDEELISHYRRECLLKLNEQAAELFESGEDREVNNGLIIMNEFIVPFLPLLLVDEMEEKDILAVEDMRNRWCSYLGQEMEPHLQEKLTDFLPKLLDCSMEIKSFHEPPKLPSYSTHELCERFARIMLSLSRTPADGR
How it was run: as §1

USP28 = target: T3, USP28 (UniProt Q96RU2)
T3 sequence (whole entry): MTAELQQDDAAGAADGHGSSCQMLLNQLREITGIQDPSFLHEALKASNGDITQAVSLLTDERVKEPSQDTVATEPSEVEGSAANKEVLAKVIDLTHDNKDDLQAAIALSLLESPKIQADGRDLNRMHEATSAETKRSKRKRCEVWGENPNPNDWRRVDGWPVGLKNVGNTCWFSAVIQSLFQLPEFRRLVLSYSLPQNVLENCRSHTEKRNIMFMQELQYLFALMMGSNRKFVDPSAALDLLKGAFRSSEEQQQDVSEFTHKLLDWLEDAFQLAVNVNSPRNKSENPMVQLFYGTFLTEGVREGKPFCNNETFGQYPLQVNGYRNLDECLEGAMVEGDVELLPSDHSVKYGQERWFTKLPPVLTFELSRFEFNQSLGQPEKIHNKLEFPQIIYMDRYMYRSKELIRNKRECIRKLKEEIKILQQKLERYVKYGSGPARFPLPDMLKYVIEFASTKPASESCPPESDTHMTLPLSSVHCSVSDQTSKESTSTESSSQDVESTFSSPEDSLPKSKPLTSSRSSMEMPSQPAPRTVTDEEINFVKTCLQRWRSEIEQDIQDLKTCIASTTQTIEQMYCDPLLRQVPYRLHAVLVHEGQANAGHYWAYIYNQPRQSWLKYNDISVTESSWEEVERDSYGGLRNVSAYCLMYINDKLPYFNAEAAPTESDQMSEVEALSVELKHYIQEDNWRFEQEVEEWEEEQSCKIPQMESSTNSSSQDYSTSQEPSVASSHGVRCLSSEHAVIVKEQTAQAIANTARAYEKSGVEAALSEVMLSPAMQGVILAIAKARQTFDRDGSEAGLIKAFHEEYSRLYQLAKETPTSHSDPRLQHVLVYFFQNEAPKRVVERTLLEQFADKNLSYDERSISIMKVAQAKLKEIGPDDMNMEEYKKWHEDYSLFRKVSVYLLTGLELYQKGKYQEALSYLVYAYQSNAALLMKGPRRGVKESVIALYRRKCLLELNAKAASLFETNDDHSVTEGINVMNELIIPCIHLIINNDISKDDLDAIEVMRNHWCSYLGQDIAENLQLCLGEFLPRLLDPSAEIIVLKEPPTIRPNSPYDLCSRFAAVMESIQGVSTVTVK
How it was run: as §1

Measured: log2 ratio of Biotin-Ahx-Ub-VS probe labelling

Chain of USP24 (Q9UPU5 whole entry): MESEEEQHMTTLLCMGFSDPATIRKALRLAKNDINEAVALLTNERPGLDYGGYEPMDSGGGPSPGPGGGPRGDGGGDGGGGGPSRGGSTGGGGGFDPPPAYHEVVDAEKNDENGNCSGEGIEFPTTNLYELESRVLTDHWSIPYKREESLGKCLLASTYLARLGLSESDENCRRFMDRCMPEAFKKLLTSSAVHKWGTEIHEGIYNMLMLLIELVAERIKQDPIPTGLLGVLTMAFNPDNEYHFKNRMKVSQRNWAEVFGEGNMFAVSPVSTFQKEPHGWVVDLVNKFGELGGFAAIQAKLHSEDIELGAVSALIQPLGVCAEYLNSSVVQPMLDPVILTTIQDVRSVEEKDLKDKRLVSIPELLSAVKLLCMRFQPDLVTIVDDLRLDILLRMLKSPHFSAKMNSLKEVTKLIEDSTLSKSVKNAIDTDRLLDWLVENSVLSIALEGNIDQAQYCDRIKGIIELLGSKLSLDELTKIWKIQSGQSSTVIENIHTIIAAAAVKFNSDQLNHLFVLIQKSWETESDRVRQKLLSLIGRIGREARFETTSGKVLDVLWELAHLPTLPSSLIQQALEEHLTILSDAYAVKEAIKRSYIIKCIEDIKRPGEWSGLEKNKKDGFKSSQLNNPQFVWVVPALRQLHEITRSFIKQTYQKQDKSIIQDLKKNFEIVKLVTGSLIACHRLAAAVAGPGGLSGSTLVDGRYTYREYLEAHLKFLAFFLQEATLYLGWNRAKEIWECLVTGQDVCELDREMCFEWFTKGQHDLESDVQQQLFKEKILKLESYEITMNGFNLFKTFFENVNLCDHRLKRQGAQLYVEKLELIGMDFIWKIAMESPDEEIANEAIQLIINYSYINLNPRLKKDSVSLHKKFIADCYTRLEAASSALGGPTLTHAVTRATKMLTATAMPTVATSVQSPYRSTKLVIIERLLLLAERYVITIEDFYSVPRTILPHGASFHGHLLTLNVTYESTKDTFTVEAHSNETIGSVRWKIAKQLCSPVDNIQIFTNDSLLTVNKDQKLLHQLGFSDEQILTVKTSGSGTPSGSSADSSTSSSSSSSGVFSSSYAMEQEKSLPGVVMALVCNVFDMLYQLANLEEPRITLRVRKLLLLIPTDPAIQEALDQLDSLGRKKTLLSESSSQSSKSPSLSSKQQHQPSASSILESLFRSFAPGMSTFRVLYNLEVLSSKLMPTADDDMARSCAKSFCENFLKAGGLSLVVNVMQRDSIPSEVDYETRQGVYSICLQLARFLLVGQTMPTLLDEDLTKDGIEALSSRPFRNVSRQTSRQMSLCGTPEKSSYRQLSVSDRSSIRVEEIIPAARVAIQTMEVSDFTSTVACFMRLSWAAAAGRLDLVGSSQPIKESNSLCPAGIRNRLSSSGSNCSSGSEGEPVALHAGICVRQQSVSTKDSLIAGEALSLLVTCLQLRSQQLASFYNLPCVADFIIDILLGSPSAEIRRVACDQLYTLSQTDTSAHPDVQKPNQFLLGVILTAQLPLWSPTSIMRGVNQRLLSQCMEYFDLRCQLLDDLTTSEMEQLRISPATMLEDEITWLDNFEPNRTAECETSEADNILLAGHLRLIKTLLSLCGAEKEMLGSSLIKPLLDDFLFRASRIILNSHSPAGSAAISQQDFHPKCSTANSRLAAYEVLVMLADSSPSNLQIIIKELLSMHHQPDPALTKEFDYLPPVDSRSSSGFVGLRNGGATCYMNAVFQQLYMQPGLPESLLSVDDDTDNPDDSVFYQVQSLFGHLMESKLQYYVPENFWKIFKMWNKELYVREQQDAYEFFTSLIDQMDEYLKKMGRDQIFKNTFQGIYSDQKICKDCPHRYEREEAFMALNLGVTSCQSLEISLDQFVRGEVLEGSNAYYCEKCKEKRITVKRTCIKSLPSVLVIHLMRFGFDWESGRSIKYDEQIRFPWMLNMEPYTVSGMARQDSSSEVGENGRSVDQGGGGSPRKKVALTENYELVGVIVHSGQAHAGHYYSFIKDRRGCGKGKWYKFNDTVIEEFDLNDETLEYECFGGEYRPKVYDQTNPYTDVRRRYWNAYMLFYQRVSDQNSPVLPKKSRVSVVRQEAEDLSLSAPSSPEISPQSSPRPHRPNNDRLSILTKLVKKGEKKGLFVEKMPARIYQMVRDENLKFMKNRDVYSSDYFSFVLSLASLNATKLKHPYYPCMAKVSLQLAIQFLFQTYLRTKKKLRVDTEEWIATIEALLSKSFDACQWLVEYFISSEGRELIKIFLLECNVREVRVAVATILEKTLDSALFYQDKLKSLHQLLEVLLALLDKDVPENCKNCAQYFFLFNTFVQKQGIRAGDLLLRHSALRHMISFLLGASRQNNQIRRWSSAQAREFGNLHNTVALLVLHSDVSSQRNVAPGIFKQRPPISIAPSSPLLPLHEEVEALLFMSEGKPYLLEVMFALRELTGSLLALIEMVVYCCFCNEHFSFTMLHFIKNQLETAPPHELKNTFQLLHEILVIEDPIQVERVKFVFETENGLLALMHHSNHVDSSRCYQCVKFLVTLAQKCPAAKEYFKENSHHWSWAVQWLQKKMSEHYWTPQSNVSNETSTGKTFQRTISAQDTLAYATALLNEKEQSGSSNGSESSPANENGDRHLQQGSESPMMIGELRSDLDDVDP

NC(=O)C1CCCN(C(=O)CCl)C1 (centres undefined)
inactive: USP19 -0.249 | USP24 -0.257 | USP25 -0.119 | USP28 -0.348
